Data published in PubChem BioAssay (NCATS).
Records with an inconclusive call do not appear. Activity calls are given as the source filed them. Unless noted, the call rests on the fitted dose curve; in most records, active means well fitted curve in the direction sought with a large enough effect; inconclusive means small, poorly fitted or top-dose-only effect, or another doubt; inactive means no such curve, though single readings can be large; an effect the other way counts as inactive or inconclusive.

How the values were obtained:
[1] = Cell Viability - BJ (AID 421; calls by dose curve;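 further: potency means the concentration at half of the fitted maximal effect; cells exposed to compound for 40 hours at 37 °C before readout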); conditions: BJ fibroblast viability, qHTS
Procedure, shortened: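 Luminescent ATP signal (CellTiter-Glo, 20 min at room temperature) served as the read-out of viable BJ cells after 40 hours of compound treatment. Responses were scaled between DMSO and 100 uM tamoxifen, and AC50 values were obtained by Hill modeling.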

[2] = Cell Viability - Jurkat (AID 426;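 active means dose-dependent loss of cell ATP signal giving a full or clear fitted curve, ranked by lower potency value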;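 further: potency means the concentration at half of the fitted maximal effect; cells exposed to compound for 40 hours at 37 °C before ATP read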); conditions: qHTS
Procedure, shortened: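 Luminescent ATP read-out (CellTiter-Glo, 20 min at room temperature) after 40 hr compound exposure at 37 °C of Jurkat E6-1 cells, 5000/well. Decreased ATP taken as cytotoxicity; AC50 from standard Hill equation.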

[3] = Cell Viability - Hek293 (AID 427;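 active means compounds whose dose-response curve shows a full or clear partial loss of cell viability, called from curve shape rather than a numeric limit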;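 further: potency means the concentration at half of the fitted maximal effect; cells exposed to compound for 40 hours at 37 °C before reading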); conditions: qHTS
Procedure, shortened: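 Luminescent ATP read-out (CellTiter-Glo, 20 min RT) after 40 hr compound exposure at 37 °C in complete medium. Signal normalized to DMSO (basal) and 100 uM tamoxifen (100% inhibition); concentration-response fitted with the standard Hill equation to give AC50.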

[4] = Cell Viability - HepG2 (AID 433; calls by dose curve;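 further: potency means the concentration at half of the fitted maximal effect; potency for ATP loss meaning cytotoxicity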); conditions: qHTS
Procedure, shortened: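 Read-out is luciferase-based quantitation of cellular ATP as a measure of viable HepG2 cells after 40 h treatment at 37 °C. Signal decrease is scaled between DMSO-only and 100 uM tamoxifen controls, with AC50 fitted by the Hill equation.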

[5] = Cell Viability - MRC5 (AID 434; calls by dose curve;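 further: potency means the concentration at half of the fitted maximal effect; cells exposed to compound for 40 hours at 37 °C; potency reflects cytotoxicity seen as loss of intracellular ATP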); conditions: MRC5 lung fibroblast viability, qHTS
Procedure, shortened: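 ATP luminescence read-out (CellTiter-Glo, 20 min RT) after 40 hr, 37 °C compound exposure of 1500 MRC5 cells/well. Data normalized to DMSO (basal) and 100 uM tamoxifen (100% inhibition); AC50 from standard Hill equation.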

[6] = Cell Viability - SK-N-SH (AID 435; calls by dose curve; further: potency means the concentration at half of the fitted maximal effect); conditions: SK-N-SH neuroblastoma cell viability qHTS
Procedure, shortened: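 Luminescent ATP signal served as the viability read-out after 40 hours of compound treatment of human neuroblastoma SK-N-SH cells. Concentration-response data, scaled between DMSO and 100 uM tamoxifen, gave AC50 values by standard Hill modeling.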

[7] = Cell Viability - N2a (AID 540); conditions: N2a mouse neuroblastoma cell viability; activity change, negative = cytotoxicity: at 92.2 µM (top of the series);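 further: plate controls were DMSO alone for no effect and tamoxifen control for full effect; nearly all actives have a fitted effect of over 45% in size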
Procedure, shortened: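 N2a mouse neuroblastoma, 1500 cells/well, 5 hr settle; compound 40 hr, 37 °C; CellTiter-Glo 20 min RT; luminescence; Hill-fit AC50.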

[8] = Cell Viability - NIH 3T3 (AID 541); conditions: NIH 3T3 cell viability, qHTS; activity change, negative = cytotoxicity: at 92.2 µM (top of the series);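 further: plate controls were DMSO alone for no effect and tamoxifen positive control for full effect; nearly all actives have a fitted effect of over 25% in size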
Procedure, shortened: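 qHTS format; 40 hr compound exposure, 37 °C; CellTiter-Glo luminescence (cellular ATP) read-out after 20 min at RT. Decrease in ATP = cytotoxicity; AC50 from standard Hill fit.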

[9] = Cell Viability - HUV-EC-C (AID 542); conditions: HUV-EC-C endothelial cell viability, qHTS; series mostly up to 92.2 µM; further: on the % scale 0 is the no-effect control and ±100 the full control effect; nearly all actives have a fitted effect of over 35% in size
Procedure, shortened: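 Luminescent ATP read-out (CellTiter-Glo, 20 min room temperature) after 40 hr compound treatment of HUV-EC-C cells at 37 °C. Concentration-response data fitted with the standard Hill equation to give AC50; tamoxifen and doxorubicin served as positive controls.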

[10] = Cell Viability - H-4-II-E (AID 543); conditions: H-4-II-E rat hepatoma viability; series mostly up to 92.2 µM; further: on the % scale 0 is the no-effect control and ±100 the full control effect; nearly all actives have a fitted effect of over 35% in size
Procedure, shortened: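 qHTS, rat hepatoma H-4-II-E, 1500 cells/well; 40 hr compound exposure, 37 °C; CellTiter-Glo ATP luminescence after 20 min RT; AC50 by standard Hill fit.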

[11] = Cell Viability - SH-SY5Y (AID 544); conditions: SH-SY5Y neuroblastoma cell viability; viability change, negative = cytotoxic: at 92.2 µM (top of the series); further: nearly all actives have a fitted effect of over 55% in size
Procedure, shortened: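 SH-SY5Y, 1500 cells/well, 5 hr pre-incubation 37 °C; cpd 40 hr 37 °C; CellTiter-Glo 20 min RT; luminescence (ATP) read. qHTS concentration-response, Hill fit → AC50. Tamoxifen, doxorubicin as positive controls.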

[12] = Cell Viability - Renal Proximal Tubule (AID 545); conditions: renal proximal tubule cells viability, primary cells of rat origin; series mostly up to 91.7 µM; further: nearly all actives have a fitted effect of over 40% in size
Procedure, shortened: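 Luminescent ATP signal (CellTiter-Glo) served as the viability read-out after 40 hr compound exposure of freshly isolated rat proximal tubule cells at 37 °C. Concentration-dependent ATP loss was fitted with the Hill equation to give AC50.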

[13] = Cell Viability - Mesenchymal (AID 546); conditions: mesenchymal cells viability, qHTS; series mostly up to 91.7 µM;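 further: cells exposed to compound for 40 hours before reading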
Procedure, shortened: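 Human renal mesenchymal cells (glomerulus-derived), 1000 cells/well, 5 hr 37 °C pre-incubation; compound 40 hr, 37 °C; CellTiter-Glo, 20 min RT; luminescence; AC50 via Hill equation.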

[14] = Cellular Toxicity (caspase-3) HepG2 (AID 654); conditions: HepG2 caspase-3 activation, luminescence; series mostly up to 92.2 µM;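 further: cells exposed to compound for 16 hours before reading; 0% = DMSO alone and 100% = caspase signal from 100 µM tamoxifen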
Procedure, shortened: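 Luminescent Caspase-Glo 3/7 readout after 16 hr compound exposure of human hepatocellular carcinoma HepG2 cells at 37 °C; qHTS concentration-response, normalized DMSO = 0%, 100 uM tamoxifen = 100%; AC50 by standard Hill equation.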

[15] = Cellular Toxicity (caspase-3) Jurkat (AID 655); conditions: Jurkat caspase-3 activation, luminescence; caspase-3 activation: at 92.2 µM (top of the series), DMSO = 0%, tamoxifen = 100%;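 further: cells exposed to compound for 16 h at 37 °C before reading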
Procedure, shortened: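 5000 Jurkat cells/well; compound 16 hr, 37 °C; Caspase-Glo 3/7 added, 20 min RT; luminescence read. Norm: DMSO = 0%, tamoxifen 100 uM = 100%. AC50, Hill model.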

[16] = Cellular Toxicity (caspase-3) HUV-EC-C (AID 656); conditions: HUV-EC-C cells, caspase-3 activation (apoptosis), vehicle = 0, 100 µM tamoxifen = 100%; series mostly up to 92.2 µM
Procedure, shortened: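 qHTS; HUV-EC-C, 1000 cells/well; 5 hr settle, 16 hr cmpd, 37°C; Caspase-Glo 3/7, 20 min RT; luminescence. Norm: DMSO = 0%, tamoxifen 100 uM = 100%. Hill-fit AC50.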

[17] = Cellular Toxicity (caspase-3) BJ (AID 658); conditions: BJ fibroblasts, luminescence, normalized: DMSO 0%, staurosporine 100%; series mostly up to 91.7 µM;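 further: cells exposed to compound for 16 hours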
Procedure, shortened: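 qHTS, BJ fibroblasts, 1000 cells/well; 5 hr preincubation, 16 hr compound, 37 °C; Caspase-Glo 3/7 reagent, 1 hr RT; luminescence. DMSO = 0%, 10 uM staurosporine = 100%. Hill-equation AC50.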

[18] = Cellular Toxicity (caspase-3) MRC-5 (AID 659); conditions: MRC-5 cells, luminescence, normalized: DMSO 0%, 10 µM staurosporine 100%; series mostly up to 91.7 µM
Procedure, shortened: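 MRC-5 fibroblasts, 1500/well; 16 h cpd, 37 °C; Caspase-Glo 3/7, 1 h RT; lumi read. Norm: DMSO = 0%, 10 uM staurosporine = 100%. Hill-fit AC50 from qHTS conc-response.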

[19] = target: Mitogen-activated protein kinase 10 (Mus musculus) (UniProt Q61831); assay: JNK3 AlphaScreen Assay (AID 530; active means well fitted curve in either direction with a large enough effect, not every such curve was filed as active;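 further: kinase came from lysate of stimulated human HepG2 cells; signal reports phosphorylation of biotinylated GST-cJun 1-79 at Ser73 with 10 µM ATP; on the % scale 0 is the no-effect control and ±100 the full control effect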); conditions: JNK3 lysate, c-Jun phosphorylation; series mostly up to 57.1 µM
Procedure, shortened: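 HepG2 lysate (IL-1b/TNFa pre-activated) + biotin-GST-cJun 1-79 + anti-pSer73 cJun; cpd titration, 15 min RT; ATP 10 uM start; Tris pH 7.6, MgCl2, DTT, vanadate; beads in EDTA buffer; AlphaScreen.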

[20] = Cellular Toxicity (caspase-3) SHSY5Y (AID 657); conditions: SH-SY5Y caspase-3 activation, DMSO zero, 10 µM staurosporine = 100%; series mostly up to 91.7 µM;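 further: cells exposed to compound for 16 hours at 37 °C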
Procedure, shortened: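 qHTS, SH-SY5Y, 1500 cells/well, 5 h pre-incubation 37 °C; compound 16 h 37 °C; Caspase-Glo 3/7 1 h RT; luminescence. Norm.: DMSO = 0, 10 uM staurosporine = 100%. Hill fit → AC50.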

CC(C)c1ccccc1
inactive: Potency [1] > 92 µM | Potency [2] > 92 µM | Potency [3] > 92 µM | Potency [4] > 92 µM | Potency [5] > 92 µM | Potency [6] > 92 µM | activity change, negative = cytotoxicity [7] -8.99% | Potency [8] | Potency [9] | Potency [10] | Potency [11] | Potency [12] | Potency [13] | Potency [14] | caspase-3 activation [15] -0.787% | outcome [16] | outcome [17] | outcome [18]

O=C(O)/C=C/C(=O)O
inactive: Potency [1] > 92 µM | Potency [2] > 92 µM | Potency [3] > 92 µM | Potency [4] > 92 µM | Potency [5] > 92 µM | Potency [6] > 92 µM | activity change, negative = cytotoxicity [7] 4.39% | Potency [8] | Potency [9] | Potency [10] | Potency [11] | Potency [12] | Potency [13] | Potency [14] | caspase-3 activation [15] 1.23% | outcome [17] | outcome [18]

Nc1cc(Cl)c([N+](=O)[O-])cc1O
inactive: Potency [1] > 92 µM | Potency [2] > 92 µM | Potency [3] > 92 µM | Potency [4] > 92 µM | Potency [5] > 92 µM | Potency [6] > 92 µM | outcome [19] | Potency [9] | Potency [10] | Potency [11] | Potency [12] | Potency [14] | caspase-3 activation [15] 1.7% | outcome [16] | outcome [17] | outcome [18]
active: activity change, negative = cytotoxicity [7] -99.1%

CN(C)CCCCl
inactive: Potency [1] > 92 µM | Potency [2] > 92 µM | Potency [3] > 92 µM | Potency [4] > 92 µM | Potency [5] > 92 µM | Potency [6] > 92 µM | activity change, negative = cytotoxicity [7] -0.582% | Potency [8] | Potency [9] | Potency [10] | Potency [11] | Potency [12] | Potency [13] | Potency [14] | outcome [16] | outcome [20] | outcome [17] | outcome [18]

S=C([S-])NCCNC(=S)[S-].[Zn+2]
inactive: Potency [1] > 92 µM | Potency [2] > 92 µM | Potency [3] > 92 µM | Potency [4] > 92 µM | Potency [5] > 92 µM | Potency [6] > 92 µM | outcome [19] | activity change, negative = cytotoxicity [7] -5.49% | Potency [9] | Potency [11] | Potency [12] | Potency [13] | Potency [14] | caspase-3 activation [15] 5.46% | outcome [16] | outcome [20] | outcome [18]

CNc1ccc([N+](=O)[O-])cc1
inactive: Potency [1] > 92 µM | Potency [2] > 92 µM | Potency [3] > 92 µM | Potency [4] > 92 µM | Potency [5] > 92 µM | Potency [6] > 92 µM | outcome [19] | activity change, negative = cytotoxicity [7] -12.7% | Potency [9] | Potency [10] | Potency [11] | Potency [12] | Potency [13] | Potency [14] | caspase-3 activation [15] -0.0856% | outcome [16] | outcome [20] | outcome [17] | outcome [18]

CC=C(Cl)Cl
inactive: Potency [1] > 92 µM | Potency [2] > 92 µM | Potency [3] > 92 µM | Potency [4] > 92 µM | Potency [5] > 92 µM | Potency [6] > 92 µM | outcome [19] | activity change, negative = cytotoxicity [7] -2.96% | Potency [9] | Potency [10] | Potency [11] | Potency [13] | Potency [14] | caspase-3 activation [15] -0.538% | outcome [16] | outcome [20] | outcome [18]

O=CNc1ccccc1
inactive: Potency [1] > 92 µM | Potency [2] > 92 µM | Potency [3] > 92 µM | Potency [4] > 92 µM | Potency [5] > 92 µM | Potency [6] > 92 µM | outcome [19] | activity change, negative = cytotoxicity [7] 5.69% | Potency [9] | Potency [10] | Potency [11] | Potency [12] | Potency [13] | Potency [14] | outcome [16] | outcome [17] | outcome [18]

Nc1cccc([N+](=O)[O-])c1
inactive: Potency [1] > 92 µM | Potency [2] > 92 µM | Potency [3] > 92 µM | Potency [4] > 92 µM | Potency [5] > 92 µM | Potency [6] > 92 µM | outcome [19] | activity change, negative = cytotoxicity [7] -10.1% | Potency [9] | Potency [10] | Potency [11] | Potency [12] | Potency [13] | Potency [14] | caspase-3 activation [15] 0.664% | outcome [16] | outcome [20] | outcome [18]

CCCCOCCOCCSC#N
inactive: Potency [1] > 92 µM | Potency [2] > 92 µM | Potency [3] > 92 µM | Potency [4] > 92 µM | Potency [5] > 92 µM | Potency [6] > 92 µM | outcome [19] | activity change, negative = cytotoxicity [7] 0.328% | Potency [9] | Potency [10] | Potency [11] | Potency [12] | Potency [13] | Potency [14] | caspase-3 activation [15] 1.11% | outcome [20] | outcome [18]

N#Cc1ccccc1
inactive: Potency [1] > 92 µM | Potency [2] > 92 µM | Potency [3] > 92 µM | Potency [4] > 92 µM | Potency [5] > 92 µM | Potency [6] > 92 µM | activity change, negative = cytotoxicity [7] 6.76% | Potency [8] | Potency [9] | Potency [10] | Potency [11] | Potency [12] | Potency [13] | Potency [14] | caspase-3 activation [15] -1.39% | outcome [16] | outcome [20] | outcome [17] | outcome [18]

C=Cc1ccccc1C=C
inactive: Potency [1] > 92 µM | Potency [2] > 92 µM | Potency [3] > 92 µM | Potency [4] > 92 µM | Potency [5] > 92 µM | Potency [6] > 92 µM | activity change, negative = cytotoxicity [7] 7.3% | Potency [8] | Potency [9] | Potency [10] | Potency [11] | Potency [12] | Potency [13] | Potency [14] | caspase-3 activation [15] -0.124% | outcome [16] | outcome [20] | outcome [17] | outcome [18]
